Assay results reported in PubChem BioAssay AID1159580 (chemical genetic matrix, 2015).
Several values for one entry are separate records, joined by “and”; a condition that tells them apart may be missing. Identical values can stand only once. In all, about 5,500 compounds went through this assay and about 2,000 (36%) were called active. About 18% were inconclusive and are not listed. Rule as the data show it: active = normalized growth mostly below about 0.91 (no sharp cut-off); inconclusive = no clear call, values can overlap the other calls; inactive = mostly above about 0.92. The list shows a part of the results.

Experiment: chemical genetic growth profiling, strain panel (AID 1159580);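 also: tested at 20 µM; growth read once vehicle control cultures reached saturation at 30 °C; 1 = growth at the plate median or of vehicle wells; lower values mean less growth of the strain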
Conditions: S. cerevisiae deletion strains, growth OD

Measured: normalized growth

Nc1ncnc2c1ncn2C1O[C@H](COP(=O)(O)O)[C@@H](O)[C@H]1O (stereo partly specified)
inactive: locus YAL013W, strain DEP1, hits give low values 1.01 | locus YAL021C, strain ccr4, hits give low values 0.996 | locus YAL026C, strain drs2, hits give low values 1 | locus YAL030W, strain snc1, hits give low values 0.997 | locus YBL061C, strain skt5, hits give low values 0.999 | locus YBR009C, strain hhf1, hits give low values 0.95 | locus YBR021W, strain FUR4, hits give low values 1.01 | locus YBR023C, strain chs3, hits give low values 0.99 | locus YBR171W, strain sec66, hits give low values 1 | locus YBR229C, strain ROT2, hits give low values 1.01 | locus YBR231C, strain swc5, hits give low values 1.01 | locus YBR279W, strain paf1, hits give low values 0.999 | locus YCL011C, strain gbp2, hits give low values 0.991 | locus YCL016C, strain dcc1, hits give low values 0.982 | locus YCL069W, strain vba3, hits give low values 0.996 | locus YCR088W, strain abp1, hits give low values 0.988 | locus YDL005C, strain med2, hits give low values 1.03 | locus YDL035C, strain GPR1, hits give low values 1.04 | locus YDL040C, strain nat1, hits give low values 1 | locus YDL074C, strain BRE1, hits give low values 1.03 | locus YDL101C, strain DUN1, hits give low values 1.01 | locus YDL134C, strain PPH21, hits give low values 1.02 | locus YDL185W, strain tfp1, hits give low values 0.992 | locus YDR001C, strain nth1, hits give low values 0.997 | locus YDR069C, strain doa4, hits give low values 1.04 | locus YDR137W, strain rgp1, hits give low values 1 | locus YDR150W, strain NUM1, hits give low values 1.02 | locus YDR159W, strain sac3, hits give low values 0.95 | locus YDR162C, strain NBP2, hits give low values 1.01 | locus YDR195W, strain ref2 1.01 | locus YDR297W, strain sur2, hits give low values 1.01 | locus YDR334W, strain swr1, hits give low values 1 | locus YDR335W, strain msn5, hits give low values 1 | locus YDR392W, strain spt3, hits give low values 0.95 | locus YEL003W, strain gim4, hits give low values 1 | locus YEL037C, strain rad23, hits give low values 0.993 | locus YEL061C, strain CIN8 (second series), hits give low values 1 | locus YEL061C, strain CIN8, hits give low values 1.01 | locus YER015W, strain faa2, hits give low values 0.987 | locus YER016W, strain bim1, hits give low values 0.97 | locus YER111C, strain swi4, hits give low values 0.991 | locus YER155C, strain BEM2 (second series), hits give low values 1.05 | locus YER155C, strain BEM2, hits give low values 1.01 | locus YER167W, strain BCK2, hits give low values 1.03 | locus YFR010W, strain ubp6, hits give low values 1.01 | locus YGL078C, strain dbp3, hits give low values 0.993 | locus YGL167C, strain pmr1, hits give low values 1 | locus YGL173C, strain kem1, hits give low values 0.995 | locus YGL227W, strain vid30, hits give low values 1.01 | locus YGL240W, strain doc1, hits give low values 1.04 | locus YGL248W, strain PDE1, hits give low values 1.02 | locus YGL253W, strain hxk2, hits give low values 0.972 | locus YGR078C, strain PAC10, hits give low values 1.02 | locus YGR229C, strain SMI1, hits give low values 1.03 | locus YGR252W, strain gcn5, hits give low values 0.987 | locus YHR013C, strain ard1, hits give low values 0.965 | locus YHR027C, strain rpn1, hits give low values 1 | locus YHR030C, strain SLT2, hits give low values 1.01 | locus YHR079C, strain IRE1, hits give low values 1.02 | locus YHR094C, strain hxt1, hits give low values 0.955 | locus YHR129C, strain ARP1, hits give low values 1.01 | locus YHR142W, strain chs7, hits give low values 1.01 | locus YIL066C, strain RNR3, hits give low values 1.03 | locus YIL073C, strain SPO22, hits give low values 1.03 | locus YIL125W, strain kgd1, hits give low values 0.999 | locus YJL092W, strain hpr5, hits give low values 1 | locus YJL095W, strain BCK1 (second series), hits give low values 0.996 | locus YJL095W, strain BCK1, hits give low values 0.99 and 0.989 | locus YJL115W, strain asf1, hits give low values 0.998 | locus YJL129C, strain trk1, hits give low values 1 | locus YJL134W, strain LCB3, hits give low values 1.01 | locus YJL154C, strain vps35, hits give low values 0.999 | locus YJL164C, strain tpk1, hits give low values 0.967 | locus YJL166W, strain qcr8, hits give low values 1.03 | locus YJL187C, strain SWE1 (second series), hits give low values 1.03 | locus YJL187C, strain SWE1, hits give low values 0.996 | locus YJR043C, strain POL32, hits give low values 1 | locus YJR066W, strain TOR1, hits give low values 0.965
active: locus YCL029C, strain bik1, hits give low values 0.523 | locus YDL192W, strain arf1, hits give low values 0.811 | locus YDR101C, strain arx1, hits give low values 0.589 | locus YDR318W, strain mcm21, hits give low values 0.73 | locus YDR388W, hits give low values 0.209 | locus YDR502C, strain sam2, hits give low values 0.632 | locus YER110C, hits give low values 0.798 | locus YGL086W, strain mad1, hits give low values 0.74 | locus YGR135W, strain pre9, hits give low values 0.776 | locus YHR079C, strain IRE1 (second series), hits give low values 0.345 | locus YHR200W, strain rpn10, hits give low values 0.911 | locus YIR030C, strain dcg1, hits give low values 0.648 | locus YJL168C, strain set2, hits give low values 0.927
